Measurements reported in PubChem BioAssay AID1159580 (chemical genetic matrix, 2015).
Values joined by “and” are separate entries in the source; they are usually repeats but may differ in a detail not shown here. Equal entries are not always repeated. In all, about 5,500 compounds went through this assay and about 2,000 (36%) were called active. Inconclusive results (about 18%) are left out. Rule as the data show it: active = normalized growth mostly below about 0.91 (no sharp cut-off); inconclusive = no clear call, values can overlap the other calls; inactive = mostly above about 0.92. Some of the results follow.

Assay: chemical genetic growth profiling, strain panel (AID 1159580);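 also: tested at 20 µM; growth read once vehicle control cultures reached saturation at 30 °C; 1 = growth at the plate median or of vehicle wells; lower values mean less growth of the strain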
Conditions: S. cerevisiae deletion strains, growth OD

Measured: normalized growth

C[C@@H]1CC[C@@]2(OC1)O[C@H]1CC3C4CC[C@H]5C[C@@H](O)CC[C@]5(C)C4CC[C@]3(C)[C@H]1[C@@H]2C (stereo not given in full)
inactive: locus YAL013W, strain DEP1, hits give low values 0.985 | locus YAL021C, strain ccr4, hits give low values 1.02 | locus YAL026C, strain drs2, hits give low values 1.01 | locus YAL030W, strain snc1, hits give low values 0.994 | locus YBL061C, strain skt5, hits give low values 1 | locus YBR009C, strain hhf1, hits give low values 0.99 | locus YBR021W, strain FUR4, hits give low values 1.11 | locus YBR023C, strain chs3, hits give low values 1 | locus YBR171W, strain sec66, hits give low values 0.994 | locus YBR229C, strain ROT2, hits give low values 0.988 | locus YBR231C, strain swc5, hits give low values 0.988 | locus YBR279W, strain paf1, hits give low values 0.996 | locus YCL011C, strain gbp2, hits give low values 0.994 | locus YCL016C, strain dcc1, hits give low values 0.998 | locus YCL029C, strain bik1, hits give low values 0.978 | locus YCL061C, strain MRC1, hits give low values 0.987 | locus YCL069W, strain vba3, hits give low values 1 | locus YCR088W, strain abp1, hits give low values 0.986 | locus YDL005C, strain med2, hits give low values 0.999 | locus YDL035C, strain GPR1, hits give low values 1.02 | locus YDL040C, strain nat1, hits give low values 0.998 | locus YDL074C, strain BRE1, hits give low values 1 | locus YDL101C, strain DUN1, hits give low values 0.983 | locus YDL134C, strain PPH21, hits give low values 0.972 | locus YDL185W, strain tfp1, hits give low values 0.954 | locus YDL192W, strain arf1, hits give low values 0.978 | locus YDR001C, strain nth1, hits give low values 0.997 | locus YDR069C, strain doa4, hits give low values 0.993 | locus YDR101C, strain arx1, hits give low values 1.01 | locus YDR137W, strain rgp1, hits give low values 1 | locus YDR159W, strain sac3, hits give low values 1 | locus YDR162C, strain NBP2, hits give low values 0.994 | locus YDR195W, strain ref2 0.989 | locus YDR297W, strain sur2, hits give low values 0.988 | locus YDR318W, strain mcm21, hits give low values 0.977 | locus YDR334W, strain swr1, hits give low values 0.993 | locus YDR335W, strain msn5, hits give low values 0.996 | locus YDR388W, hits give low values 0.981 | locus YDR392W, strain spt3, hits give low values 0.981 | locus YDR502C, strain sam2, hits give low values 0.992 | locus YEL003W, strain gim4, hits give low values 0.994 | locus YEL037C, strain rad23, hits give low values 0.989 | locus YEL061C, strain CIN8 (second series), hits give low values 0.992 | locus YER015W, strain faa2, hits give low values 0.996 | locus YER016W, strain bim1, hits give low values 0.998 | locus YER110C, hits give low values 0.969 | locus YER111C, strain swi4, hits give low values 0.994 | locus YER155C, strain BEM2 (second series), hits give low values 0.977 | locus YER155C, strain BEM2, hits give low values 0.999 | locus YER167W, strain BCK2, hits give low values 0.997 | locus YFR010W, strain ubp6, hits give low values 1 | locus YGL078C, strain dbp3, hits give low values 0.956 | locus YGL086W, strain mad1, hits give low values 0.993 | locus YGL167C, strain pmr1, hits give low values 0.999 | locus YGL173C, strain kem1, hits give low values 0.998 | locus YGL227W, strain vid30, hits give low values 0.987 | locus YGL240W, strain doc1, hits give low values 1.01 | locus YGL248W, strain PDE1, hits give low values 0.988 | locus YGL253W, strain hxk2, hits give low values 1 | locus YGR135W, strain pre9, hits give low values 0.941 | locus YGR252W, strain gcn5, hits give low values 1 | locus YHR013C, strain ard1, hits give low values 0.988 | locus YHR027C, strain rpn1, hits give low values 0.992 | locus YHR030C, strain SLT2, hits give low values 0.985 and 1 | locus YHR079C, strain IRE1 (second series), hits give low values 0.987 | locus YHR079C, strain IRE1, hits give low values 0.993 | locus YHR094C, strain hxt1, hits give low values 0.97 | locus YHR129C, strain ARP1, hits give low values 0.991 | locus YHR142W, strain chs7, hits give low values 1.03 | locus YHR200W, strain rpn10, hits give low values 0.997 | locus YIL066C, strain RNR3, hits give low values 1 | locus YIL073C, strain SPO22, hits give low values 0.892 | locus YIL125W, strain kgd1, hits give low values 0.979 | locus YIR030C, strain dcg1, hits give low values 0.977 | locus YJL092W, strain hpr5, hits give low values 0.99 | locus YJL095W, strain BCK1 (second series), hits give low values 0.989 | locus YJL095W, strain BCK1, hits give low values 0.979 and 0.99 | locus YJL115W, strain asf1, hits give low values 0.976 | locus YJL129C, strain trk1, hits give low values 0.977 | locus YJL134W, strain LCB3, hits give low values 0.993 | locus YJL154C, strain vps35, hits give low values 0.99 | locus YJL164C, strain tpk1, hits give low values 0.996 | locus YJL166W, strain qcr8, hits give low values 0.989 | locus YJL168C, strain set2, hits give low values 0.977 | locus YJL187C, strain SWE1 (second series), hits give low values 0.977
